# In PubChem BioAssay:
# Several values for one entry are separate records, joined by “and”; a condition that tells them apart may be missing. Equal values may be shown once.
# Test: sensitizers of A549 cells to miR-34 induction, primary screen, imaging, A549 dox-inducible miR-34, nuclei and caspase counts (AID 1347080); also: test concentration not given here
# Details: A549 miR-34 inducible, Hoechst nuclei count, 48 h; measured here: total cells with miR-34 induction; stronger effect = lower value
row,SMILES,cell count
1,CCOc1c2c(c(OCC)c3ccccc13)C(=O)N(c1ccc(CC(=O)NS(=O)(=O)c3ccccc3)cc1)C2,5560
2,CCCCCCCCCCOc1ccc(OCC(=O)Cn2cc(C(=O)OC)c3cc(C(=O)O)ccc32)cc1,6240
3,CCCCC(C)(C)[C@H](O)/C=C/[C@H]1C=CC(=O)[C@@H]1C/C=C\CCCC(=O)O,5990
4,CCCCC/C=C\C/C=C\C/C=C\C/C=C\CCCC(=O)S[C@H](COCCCCCCCCCCCCCCCC)COP(=O)([O-])OCC[N+](C)(C)C,5810
5,CCCCC/C=C\C/C=C\C/C=C\C/C=C\CCCC(=O)OCC(O)CO (stereo not given),4970
6,O=C(O)CCC/C=C\C[C@H]1[C@@H](/C=C/[C@@H](O)CCc2ccccc2)[C@H](O)C[C@H]1O,5150
7,CCCCC[C@H](O)/C=C/[C@@H]1[C@@H](CCCCC(CC(=O)O)OC)[C@@H](O)C[C@H]1O (stereo not given in full),5980
8,CCCCC[C@H](O)/C=C/[C@H]1C=CC(=O)[C@H]1CCCCCCC(=O)O,5070
9,CCCCC[C@H](O)/C=C/[C@@H]1[C@@H](C/C=C/CCCC(=O)O)[C@H](O)C[C@H]1O,5260
10,CCCCC[C@H](O)/C=C/[C@@H]1[C@H]2CC(CCCCC(=O)O)O[C@H]2C[C@H]1O (stereo not given in full),6700
11,C[Se]CC[C@H](N)C(=O)O,8780
12,CCCCC/C=C\C=C\C(O)CCCCCCCC(=O)OC[C@@H](COC(=O)CCCCCCC/C=C\C=C\C(O)CCCCC)OC(=O)CCCCCCC/C=C\C=C\C(O)CCCCC (stereo not given in full),5890
13,O=C(CCCCCc1ccccc1)c1nc2ncccc2o1,5480
14,CCCCCCCCCCCCCCCC(=O)OC,5710
15,CCCCC/C=C\C/C=C\CCCCCCCC(=O)OC(CO)CO,5470
16,COC(=O)[C@H](Cc1ccccc1)NC(=O)/C=C/c1ccc(O)cc1,6500
17,CCCCCC(=O)/C=C/C=O,5770
18,O=C(O)CCC/C=C\C[C@@H]1[C@@H](CCC(=O)CCc2ccccc2)[C@H](O)C[C@@H]1O,5970
19,O=P(O)(O)OC1[C@H](OP(=O)(O)O)[C@H](O)C(O)[C@H](O)[C@H]1OP(=O)(O)O (stereo not given in full),5720
20,CCCCCCCCCCCCCCCCCCCCCCCCCCCCCCO,6130
21,O=C(O)CCC/C=C\C[C@@H]1[C@@H](CC[C@@H](O)CCc2cccc(C(F)(F)F)c2)[C@H](O)C[C@@H]1O,6330
22,CC/C=C\C/C=C\C/C=C\CCCCCCCC(=O)OCC,5180
23,CCCCCCCCCCCCCCCC(=O)OCC,5080
24,NCc1cccc2ccncc12,5270
25,C/C=C/C(=O)O[C@H](COCCCCCCCCCCCCCCCC)COP(=O)([O-])OCC[N+](C)(C)C,4860

# Same assay, conditions: A549 miR-34 inducible, Hoechst nuclei count, 48 h; measured here: total cells without miR-34 induction
row,SMILES,cell count
1,N=C(N)SCCC[C@H](N)C(=O)O,5970
2,CC/C=C\C/C=C\C/C=C\C/C=C\CCCCC(=O)O,6540
3,CCCCC(C)(C)[C@H](O)/C=C/[C@@H]1[C@@H](C/C=C\CCCC(=O)O)[C@@H](O)C[C@H]1O,5800
4,CCCCC(C)(O)C/C=C/[C@H]1[C@H](O)CC(=O)[C@H]1CCCCCCC(=O)OC (stereo not given in full),5290
5,N[C@@H](Cc1ccc(O)c([N+](=O)[O-])c1)C(=O)O,6080
6,O=C(O)CCC/C=C\C[C@H]1[C@@H](/C=C/[C@@H](O)CCc2ccccc2)[C@H](O)C[C@@H]1O,6100
7,O=C(O)CCC/C=C\C[C@H]1C(=O)C[C@@H](O)[C@@H]1/C=C/[C@@H](O)Cc1ccccc1,5900
8,CCCCC/C=C\C/C=C\CCCCCCCC(=O)OCC(COC(=O)CCCCCCCCCCCCCCC)OC(=O)CCCCCCC/C=C\CCCCCCCC (stereo not given),5790
9,O=C(O)CCC/C=C\C[C@@H]1[C@@H](/C=C/[C@@H](O)C2Cc3ccccc3C2)[C@@H](F)C[C@@H]1O,5320
10,CCCCC[C@](C)(O)/C=C/[C@@H]1[C@@H](C/C=C\CCCC(=O)O)[C@@H](O)C[C@H]1O,5570
11,OC[C@H]1NC[C@H](O)[C@@H](O)[C@@H]1O,5180
12,CCCCCCCCCCCCC/C=C/[C@@H](O)[C@H](COP(=O)(O)O)NC(=O)CCCCCCC,5550
13,O=C(O)CCC/C=C\C[C@H]1C(=O)C=C[C@@H]1CC[C@@H](O)CCc1ccccc1,6690
14,CN(C)CCCCCCOc1ccc(-n2ccnc2)cc1,5240 and 6330
15,CCCCC[C@H](O)/C=C/[C@H]1OC(O)C[C@H](O)[C@@H]1CCCCCCC(=O)O (stereo not given in full),5470
16,CCOc1c2c(c(OCC)c3ccccc13)C(=O)N(c1ccc(CC(=O)NS(=O)(=O)c3ccccc3)cc1)C2,6100
17,CCCCCCCCCCOc1ccc(OCC(=O)Cn2cc(C(=O)OC)c3cc(C(=O)O)ccc32)cc1,6490
18,CCCCC(C)(C)[C@H](O)/C=C/[C@H]1C=CC(=O)[C@@H]1C/C=C\CCCC(=O)O,6200
19,CCCCC/C=C\C/C=C\C/C=C\C/C=C\CCCC(=O)S[C@H](COCCCCCCCCCCCCCCCC)COP(=O)([O-])OCC[N+](C)(C)C,5360
20,CCCCC/C=C\C/C=C\C/C=C\C/C=C\CCCC(=O)OCC(O)CO (stereo not given),5380

row,SMILES,cell count
1,O=C(O)CCC/C=C\C[C@H]1[C@@H](/C=C/[C@@H](O)CCc2ccccc2)[C@H](O)C[C@H]1O,5310
2,CCCCC[C@H](O)/C=C/[C@@H]1[C@@H](CCCCC(CC(=O)O)OC)[C@@H](O)C[C@H]1O (stereo not given in full),6470
3,CCCCC[C@H](O)/C=C/[C@H]1C=CC(=O)[C@H]1CCCCCCC(=O)O,5760
4,CCCCC[C@H](O)/C=C/[C@@H]1[C@@H](C/C=C/CCCC(=O)O)[C@H](O)C[C@H]1O,5540
5,CCCCC[C@H](O)/C=C/[C@@H]1[C@H]2CC(CCCCC(=O)O)O[C@H]2C[C@H]1O (stereo not given in full),7150
6,C[Se]CC[C@H](N)C(=O)O,9060
7,CCCCC/C=C\C=C\C(O)CCCCCCCC(=O)OC[C@@H](COC(=O)CCCCCCC/C=C\C=C\C(O)CCCCC)OC(=O)CCCCCCC/C=C\C=C\C(O)CCCCC (stereo not given in full),5740
8,O=C(CCCCCc1ccccc1)c1nc2ncccc2o1,5190
9,CCCCCCCCCCCCCCCC(=O)OC,5750
10,CCCCC/C=C\C/C=C\CCCCCCCC(=O)OC(CO)CO,5600
11,COC(=O)[C@H](Cc1ccccc1)NC(=O)/C=C/c1ccc(O)cc1,6490
12,CCCCCC(=O)/C=C/C=O,5720
13,O=C(O)CCC/C=C\C[C@@H]1[C@@H](CCC(=O)CCc2ccccc2)[C@H](O)C[C@@H]1O,6390
14,O=P(O)(O)OC1[C@H](OP(=O)(O)O)[C@H](O)C(O)[C@H](O)[C@H]1OP(=O)(O)O (stereo not given in full),6080
15,CCCCCCCCCCCCCCCCCCCCCCCCCCCCCCO,6350
16,O=C(O)CCC/C=C\C[C@@H]1[C@@H](CC[C@@H](O)CCc2cccc(C(F)(F)F)c2)[C@H](O)C[C@@H]1O,6830
17,CC/C=C\C/C=C\C/C=C\CCCCCCCC(=O)OCC,5770
18,CCCCCCCCCCCCCCCC(=O)OCC,5950
19,NCc1cccc2ccncc12,5780
20,C/C=C/C(=O)O[C@H](COCCCCCCCCCCCCCCCC)COP(=O)([O-])OCC[N+](C)(C)C,5710
